Where “and” joins values, the source holds several entries; their conditions need not be identical. Equal entries are not always repeated. The whole screen tested about 110,000 compounds, of which about 190 (0.17%) were called active. No stated cut-off is given here; in the data, active means inhibition above about 50%; inactive means the rest. Many of the other results were omitted from the sample, so actives are more common in it than they were. Measured potencies and affinities stand elsewhere.
The compounds below were run against Dual specificity protein phosphatase 6 (Rattus norvegicus) (UniProt Q64346) (assay: inhibition of rat DUSP6 enzyme activity – biochemical, in vitro, primary screen (AID 425;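 further: plate controls were vehicle for no effect and reference inhibitor for full effect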)). Details: recombinant MKP-3 phosphatase activity, fluorescence; at 20 µM; active compounds read high.
Sequence of Dual specificity protein phosphatase 6 (Rattus norvegicus) (Q64346 whole entry, looked up): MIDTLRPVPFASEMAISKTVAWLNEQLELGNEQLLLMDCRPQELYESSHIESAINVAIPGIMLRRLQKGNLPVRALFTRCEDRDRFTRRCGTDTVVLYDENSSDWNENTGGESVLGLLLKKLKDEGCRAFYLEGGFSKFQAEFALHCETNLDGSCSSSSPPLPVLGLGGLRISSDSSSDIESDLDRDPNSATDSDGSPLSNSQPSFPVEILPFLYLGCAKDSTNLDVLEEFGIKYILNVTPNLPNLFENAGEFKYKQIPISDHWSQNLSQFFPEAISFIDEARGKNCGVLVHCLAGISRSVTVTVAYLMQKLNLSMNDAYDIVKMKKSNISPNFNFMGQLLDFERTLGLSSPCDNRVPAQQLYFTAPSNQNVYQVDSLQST

inhibition, active:
CC(=O)N(C)C1=C(Cl)C(=O)c2ccccc2C1=O 54.9%
Cc1ccc(C)n1-c1cc(C(=O)O)ccc1Cl 101%
Cn1cccc1/C=C1/C(=O)NC(=S)N(c2cccc(Cl)c2)C1=O 60.6%
O=C1NC(=O)/C(=C\c2cc3c(cc2[N+](=O)[O-])OCO3)S1 122%
O=C1C(Cl)=CC(=NS(=O)(=O)c2ccc(Cl)cc2)c2ccccc21 95.7%
O=C1N=C(N=Nc2c(O)[nH]c3ccccc23)S/C1=C/c1ccc(Br)cc1 53.2%
Cc1ccc(S(=O)(=O)NCC(C)NS(=O)(=O)c2ccc(C)cc2)cc1 (stereo not drawn) 69.6%

inhibition, inactive:
N/C(=N/O)c1nc(N2CCCCC2)nc(N2CCCCC2)n1 -8.2%
CNS(=O)(=O)c1cc(O)c2c(S(=O)(=O)NC)cccc2c1 6%
CC(=O)Nc1ccc(S(=O)(=O)NCC(C)NS(=O)(=O)c2ccc(NC(C)=O)cc2)cc1 (stereo not drawn) -11.4%
COc1ccc(C(=O)NC(=S)Nc2ccc(I)cc2)cc1 1.2%
COc1ccccc1-c1nc(C#N)c(N2CCC(Cc3ccccc3)CC2)o1 3.6%
O=C(Nc1nncs1)c1cc(-c2ccccc2Cl)nc2ccccc12 1.9%
COc1ccc(/C=N/NC(=O)c2cccc([N+](=O)[O-])c2)cc1Br -2.3%
O=[N+]([O-])c1ccc(C2Nc3ccc([N+](=O)[O-])cc3C3C=CCC32)cc1 (stereo not drawn) 6.6%
Cc1cccc(C)c1NC(=O)c1ccc2c(c1)OCCO2 2.1%
O=C(COc1ccccc1[N+](=O)[O-])Nc1ccc(-c2nc3ncccc3o2)cc1 16%
CC(c1nc2ccccc2n1C)C(O)c1ccccc1 (stereo not drawn) -0.3%
O=[N+]([O-])c1ccc(C=Nc2ccc(Br)c(Cl)c2)s1 -1.9%
Clc1cccc(Nc2nc3c(s2)CCCC3)c1 0.9%
COc1cccc(N2C(=O)C(=Cc3ccc(OC)cc3OC)C(=O)NC2=S)c1 2.6%
C/C(=N\NC(=O)C1(C)CC1(Br)Br)c1ccc(Br)s1 (stereo not drawn) 0.4%
Cc1ccc(NC(=O)Cn2nc(C)c3ccccc3c2=O)cc1F -2.5%
CCOC(=O)c1c2c(n(Cc3ccccc3)c1C)C(=O)C(=O)c1ccc(Br)cc1-2 34%
c1ccc(-c2noc(C34CC5CC(CC(C5)C3)C4)n2)nc1 -5.1%
CCn1c(/N=C/c2c[nH]c3ccccc23)nc2ccccc21 -7.4%
O=C(CN1C(=O)/C(=C/c2ccccc2)SC1=S)Nc1cccc(C(=O)O)c1 -1%
Cc1cc2c(cc1Br)NC(=O)C2=O 1.5%
COc1ccc(/C=C2\C=C(c3ccc(Br)cc3)OC2=O)cc1[N+](=O)[O-] 5.6%
COc1cccc(C(=O)Nc2ccc(OC(F)(F)F)cc2)c1 3.1%
Cc1ccccc1OCC(=O)Nc1cccc(NC(=O)c2ccccc2Cl)c1 -2.5%
Cc1cc([N+](=O)[O-])ccc1NCc1ccco1 0.4%
Cc1c(C(=O)O)cccc1-n1c(C)ccc1C 25.2%
COc1cc(C=C2C(=O)c3ccccc3C2=O)cc(Br)c1OCC(=O)O 3.3%
O=C1NC(=O)/C(=C\c2ccccc2Cl)S1 -2.9%
O=c1c2ccccc2nc(-c2ccco2)n1-c1cccc2ccccc12 2.8%
O=S(=O)(Nc1ncnc2c1oc1ccccc12)c1ccc(Cl)s1 -12.5%
Cc1ccn2c(-c3csc(Nc4cccc(O)c4)n3)c(C)nc2c1 2.7%
COC(=O)c1ccc(C(=O)OC)c(N)c1 -12.2%
O=C(O/N=C1/CCCc2c1sc1nc3n(c(=O)c21)CCCCC3)c1ccc([N+](=O)[O-])cc1 -4.1%
CCN1C(=O)N(COC(C)=O)C2C1N(COC(C)=O)C(=O)N2CC (stereo not drawn) 3.5%
CC(C)[C@H](NC(=O)Nc1ccc2c(c1)OCCO2)C(=O)O -0.5%
CCOC(=O)c1ccc2c(c1)C1C=CCC1C(c1ccc(Cl)cc1Cl)N2 (stereo not drawn) 3.3%
COc1ccc(N(Cc2cc3ccc(C)cc3[nH]c2=O)C(C)=O)cc1 -3.9%
COc1ccc(C2NC(=O)NC(C)=C2C(=O)Nc2ccccc2C)cc1OC (stereo not drawn) -0.4%
COc1ccc(OC)c(N2C(=O)NC(=O)C(=Cc3ccc(C)o3)C2=O)c1 3.8%
CN(C)CCCNC(=O)c1cccc(F)c1 -3.1%
COc1ccc(N=Cc2ccc(O)c(OC)c2)cc1 -0.9%
CN=C(Nc1ccc(F)cc1)SC1CC(=O)N(c2ccccc2F)C1=O (stereo not drawn) 1.3%
CCc1c(C)c2ccc(OCc3ccccc3)c(C)c2oc1=O 3.5%
Cc1ccc(C(=O)Nc2ccc(N3CCOCC3)c(Cl)c2)cc1C 5.9%
COc1ccccc1C=C1C(=O)NC(=S)N(c2ccccc2F)C1=O 3%
CCOc1ccc(CCNc2nc3c(c(=O)n(C)c(=O)n3C)n2CC)cc1OCC -1%
O=C(CSCc1cnn(-c2ccccc2)c1-n1cccc1)NCc1cccs1 -0.1%
CN1C(=O)NC(=O)/C(=C/c2ccc(-c3ccc(Cl)cc3)o2)C1=O 39.8%
O=C(c1ccc(S(=O)(=O)NCC2CCCO2)cc1)N1CCc2ccccc21 (stereo not drawn) 8.3%
CC(=O)c1ccc(NC(=O)c2ccc(-c3ccc(Br)cc3)o2)cc1 10.6%
CCOC(=O)C1=C(C)NC2=C(C(=O)CCC2)C1c1ccc(OCc2cccc(F)c2)c(OC)c1 (stereo not drawn) 2.1%
O=C(CN1CCCCCC1)Nc1cccc2c1OCO2 0.2% and -9.3%
COc1cc(/C=C2\NC(=S)NC2=O)c([N+](=O)[O-])cc1OC 13.3%
O=C1/C(=C\c2cccs2)CC2CC1C/C(=C/c1cccs1)C2=O 1.2%
Cc1ccc(C)n1-c1ccc(C(=O)O)c(Cl)c1 28.4%
COc1cc(C(=O)O)c(-n2c(C)ccc2C)cc1OC 5%

Source: PubChem BioAssay AID425 (Sanford-Burnham Center for Chemical Genomics, 2006)
